LASV entry inh: inhibitors of Lassa virus binding or cell entry. Lassa virus pseudotype entry inhibition, cell reporter. Potency, µM (highest dose often 37.9 µM), for the others: at the highest dose activity change, negative = inhibition, actives largely listed as inhibitors. actives 1.2% (n = 300,000). AID 540256; calls by dose curve; tested in HEK293 cells; further: potency means the concentration at half of the fitted maximal effect; nearly all actives have a fitted effect of over 50% in size
MARV entry inh: inhibitors of Marburg virus binding or cell entry; Marburg virus pseudotyped entry inhibition, cell reporter; Potency, µM (highest dose often 37.8 µM), for inactives: at the highest dose activity change, negative = inhibition, most hits filed as inhibitors; actives 1.8% (n = 300,000); calls by dose curve; tested in HEK293 cells; further: potency means the concentration at half of the fitted maximal effect
VACV Venus inh: vaccinia inhibition (Venus reporter) | AID 720580 | Vaccinia virus Venus reporter expression, fluorescence | Potency, µM (series often up to 36.5 µM), for inactives: top-dose activity change, negative = inhibition, actives largely listed as inhibitors | actives 0.46% (n = 330,000); calls by dose curve; tested in A549 cells; further: potency means the concentration at half of the fitted maximal effect; nearly all actives have a fitted effect of over 30% in size
VACV mCherry inh: vaccinia inhibition (mCherry reporter); Vaccinia virus mCherry reporter infection, fluorescence; actives 0.63% (n = 310,000); Potency, µM (titrated, usually from 36.5 µM), without a hit: top-dose activity change, negative = inhibition, hits mostly inhibitors; calls by dose curve; tested in A549 cells; further: potency means the concentration at half of the fitted maximal effect; nearly all actives have a fitted effect of over 35% in size
HCMV inh: blocks human cytomegalovirus replication; HFF cells, HCMV-luciferase reporter, 72 h; stronger effect = lower value; activity change, negative = inhibition, % at 57.5 µM; actives 4.5% (n = 410,000); in the data active means activity change below about -60%; inconclusive means no clear call, values can overlap the other calls; inactive means above about -39%
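HFF cells seeded 16 h at 37C, treated with compounds, infected with luciferase-reporter HCMV at MOI 1 PFU/cell; luciferase read at 72 h post infection, normalized to buffer-only and Salinomycin controls.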
FMDV antiviral: blocks foot and mouth disease virus; actives 1.2% (n = 410,000); AID 1159524; FMDV antiviral cell-based qHTS; Potency, µM (highest dose often 57.9 µM), without a hit: top-dose activity change, negative = inhibition, usual class: inhibitors; calls by dose curve; tested in HEK293T cells; further: read-out not given here; potency means the concentration at half of the fitted maximal effect; nearly all actives have a fitted effect of over 45% in size
* hit, by the source's call; i = inactive; ? = inconclusive; . = not tested or not shown; [ ] = remark or other dose. Hits are enriched below; roughly 6.5% of the tested compounds scored in any of these assays. On the % scale 0 is the no-effect control and ±100 the full control effect.

SMILES	LASV entry inh	MARV entry inh	VACV Venus inh	VACV mCherry inh	HCMV inh	FMDV antiviral
COCCNC(=O)c1ccc2c(c1)N(Cc1cc(C)ccc1C)C(=O)c1ccccc1S2(=O)=O	-15%[46.1 µM]	-23%[46.1 µM]	-13%	i	?	4%
CN1CCN(CC(=O)N2N=C(c3cccs3)CC2c2ccco2)CC1 (configuration not stated)	?	-2%	-3%	i	0	-7%
O=C(Nc1cccc(Cl)c1)Nc1cccc(Cl)c1	-22%	?	?	?	?	-1%
CCOC(=O)c1nc(NNC(=O)c2ccc([N+](=O)[O-])cc2)sc1C	?	8.9µM*	?	?	-97*	-2%
CCOC(=O)C1(Cc2cccc(OC)c2)CCN(C/C=C/c2ccccc2)CC1	?	7.9µM*	-22%	-24%	-38	?
O=C(NC1CC(=O)N(c2ccc(F)cc2)C1)c1ccco1 (configuration not stated)	2%[46.1 µM]	.	-7%	-8%	21	-20%
CC1=NN(c2ccc(C)cc2)C(=O)/C1=C\C=C\c1ccccc1	10%	3%	0%	-22%	-81*	28µM*
CC1CCCCN1C(=S)Nc1ccc2nc3n(c(=O)c2c1)CCCCC3 (configuration not stated)	?	2%	0%	-14%	-104*	23%
CCOC(=O)N1CCC(NC(=O)C2CCCN(Cc3nc(-c4cccc(Cl)c4)oc3C)C2)CC1 (configuration not stated)	.	.	?	?	-67*	14µM*
CN1/C(=C\C=O)C(C)(C)c2ccccc21	-24%	5%[46.1 µM]	8%	11%	-29	-10%
O=C(CC(=O)NCc1ccc(Cl)cc1)NCc1ccccc1	.	.	.	.	-13	-26%
CCOc1cccc(-c2cc(C(=O)N/N=C/c3ccc(OC)c(CN4CCOCC4)c3)c3ccccc3n2)c1	?	8.2µM*	-7%	-22%	0	9%
O=c1oc2ccccc2n1CSC1=NCCS1	?	-19%	?	.	-62*	0%
CCCCNC(=O)C1CCC(Cn2c(=O)c3sccc3n(CC(=O)Nc3ccccc3)c2=O)CC1 (configuration not stated)	25%[46.1 µM]	.	-30%	?	8	-8%
Cc1ccc2cc(C=C(C#N)C#N)c(N3CCCCC3)nc2c1	21%	-23%	-10%	-19%	52	.
COc1cccc2c1C(=O)c1c(O)c3c(c(O)c1C2=O)C[C@@](O)(C(=O)CO)C[C@@H]3O[C@H]1C[C@H](N)[C@@H](O)[C@H](C)O1	.	.	i	139%	.	-5%
Cc1cccc2c1N(C(=O)CN1C(=O)c3ccccc3C1=O)C(C)(C)c1ssc(=S)c1-2	0%	?	-12%	-23%	-25	?
O=C(CC12CC3CC(CC(C3)C1)C2)N/N=C/c1ccc([N+](=O)[O-])o1	16µM*	?	28µM*	11µM*	-10	-29%
N=c1n(CC(=O)c2ccc([N+](=O)[O-])cc2)c2ccccc2n1Cc1ccccc1Cl	-11%	?	-16%	-15%	?	28µM*
CCCN1C2CCCC1CC(NC(=O)c1ccccc1OC)C2 (configuration not stated)	-7%[46.1 µM]	?	-21%	i	66	-8%
CN(C)c1ccc(C=O)c(F)c1	.	.	5%	-9%	.	.
COc1ccccc1NC(=S)N(Cc1ccccn1)Cc1ccccc1Cl	2%	?	10%	8%	-63*	26%
CCOC(=O)C1Nc2ccc(C(F)(F)F)cc2C2c3ccccc3CC12 (configuration not stated)	.	.	?	?	64	28µM*
COc1ccc(C=NNc2nc3ccccc3s2)cc1	?	7.1µM*	6%	?	15	-61%
O=C(CN1CCN(c2ccc(O)cc2)CC1)Nc1cc(S(=O)(=O)N2CCCCC2)ccc1Cl	-26%	-26%[46.1 µM]	-6%	-16%	-74*	0%
SMILES	LASV entry inh	MARV entry inh	VACV Venus inh	VACV mCherry inh	HCMV inh	FMDV antiviral
COC(=O)CCN(Cc1ccc(OC)cc1OC)S(=O)(=O)c1ccccc1Br	.	.	.	.	3	.
O=[N+]([O-])c1cccc(C=Nc2cccc3ccccc23)c1O	6%[46.1 µM]	?	-4%	?	29	-4%
Cc1ccc(Cn2ncc3c(N4CCN(c5ccccc5C)CC4)ncnc32)cc1	?	?	?	.	-14	18µM*
CN1C(=O)N=C2N=CN(C)C2C1=O (configuration not stated)	.	4%	.	.	.	.
CCC1(c2ccc(Cl)cc2)NC(=O)N(Cc2ccc(C(=O)OC)cc2)C1=O (configuration not stated)	?	8.9µM*	-7%	i	?	?
COc1ccc(/C=C/c2nc3ccccc3c(=O)o2)cc1	?	?	-18%	i	-95*	0%

From PubChem
